Screens as filed in PubChem.
This is a sample that favours compounds with a hit; in the whole collection about 7.1% have one here.
IL-1B inflam inh = qHTS for Inhibitors of Inflammasome Signaling: IL-1-beta AlphaLISA Primary Screen. THP-1 LPS/ATP IL-1B secretion, AlphaLISA, 16 h; stronger effect = lower value. activity change, % at 57.5 µM. hit rate 4.7% among 360,000. AID 743279, 2014; in the data active means activity change below about -50%; inconclusive means mostly about -30% to -49%; further: on the % scale 0 is the no-effect control and ±100 the full control effect
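Secreted IL-1B measured by AlphaLISA bead assay after 16 h compound exposure of THP-1 cells; compounds (final up to 57.5 uM) added 1 h before LPS (250 ng/mL) and ATP (1.25 mM) stimulation; lower signal means less secretion.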
MCF10A rerep = A quantitative high throughput screen for small molecules that induce DNA re-replication in MCF 10a normal breast cells; MCF 10A DNA re-replication, Hoechst nuclear intensity, 48 h; Potency, µM (titrated, usually from 46.1 µM), without a hit: at the highest dose activity, positive = re-replication, hits mostly activators; hit rate 2.9% among 350,000; further: potency means the concentration at half of the fitted maximal effect; % of control where 0% means no effect; nearly all actives have a fitted effect of over 50% in size
ATXN viability = Viability Counterscreen for Primary qHTS for Inhibitors of ATXN expression. hit rate 0.49% among 400,000. S2 cells (HEK-293 line with an ATXN2-luciferase reporter) viability, CellTiter-Fluor protease fluorescence, 24 h. Potency, µM (top dose mostly 56.7 µM), usual class: cytotoxic; further: potency means the concentration at half of the fitted maximal effect; nearly all actives have a fitted effect of over 40% in size
ATXN2 expr inh = Primary qHTS for Inhibitors of ATXN expression; HEK-293 ATXN2-luciferase reporter, luminescence, 24 h; Potency, µM (highest dose often 57 µM), for inactives: top-dose activity change, negative = inhibition, actives largely listed as inhibitors; hit rate 0.72% among 360,000; further: potency means the concentration at half of the fitted maximal effect; on the % scale 0 is the no-effect control and ±100 the full control effect; nearly all actives have a fitted effect of over 55% in size
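qHTS (up to 57 uM final) was run with 24 h compound exposure of reporter cells at 37 °C. Each well was multiplexed: SteadyGlo luminescence measured ATXN2-luciferase expression after a fluorogenic Gly-Phe-AFC viability readout (25 uM final).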
PINK1 expr mod = A Quantitative High throughput Screen to Identify Chemical Modulators of PINK1 Expression; PINK1 immunofluorescence, high-content cytometry, 24 h; Potency, µM (doses to about 76.6 µM), inactives show at the highest dose activation (PINK1 increase), most hits filed as activators; hit rate 0.2% among 410,000; active means well fitted activation curve with a large enough effect; inconclusive means small, poorly fitted or top-dose-only effect; cell line not stated here; further: potency means the concentration at half of the fitted maximal effect; % of control where 0% means no effect; nearly all actives have a fitted effect of over 65% in size
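Measures PINK1 amount and localization on or inside mitochondria by immunofluorescence. Stable cells get compounds at 5 concentrations for 24 hours before fixation and staining; CCCP controls included.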
SW480 rerep = A quantitative high throughput screen for small molecules that induce DNA re-replication in SW480 colon adenocarcinoma cells. hit rate 1.8% among 340,000. SW480 DNA re-replication, Hoechst DNA content imaging, 48 h. Potency, µM (titrated, usually from 46.1 µM), without a hit: at the highest dose re-replication activation, hits mostly activators. AID 624297, 2012; further: potency means the concentration at half of the fitted maximal effect; % of control where 0% means no effect; nearly all actives have a fitted effect of over 55% in size
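Treated cells incubate 48 hr (37 C, 5% CO2), are stained 40 min with Hoechst, and nuclear fluorescence is enumerated; a rise in nuclei with high DNA signal marks re-replication.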
Numbers without * were called inactive; i = inactive; ? = inconclusive; . = not tested or not shown; ! = repeats disagree; [ ] = remark or other dose. Unless noted, the call rests on the fitted dose curve; in most records, active means well fitted curve in the direction sought with a large enough effect; inconclusive means small, poorly fitted or top-dose-only effect, or another doubt; inactive means no such curve, though single readings can be large; an effect the other way counts as inactive or inconclusive.

SMILES	IL-1B inflam inh	MCF10A rerep	ATXN viability	ATXN2 expr inh	PINK1 expr mod	SW480 rerep
COc1ccc(NC(=O)c2ccc(-c3nc(CSc4ccc(C)cc4)c(C)o3)cc2)cc1Cl	.	.	?	-9%	10%	.
CCOC(=O)Nc1ccc(C(=O)/C=C/c2ccccc2)cc1	-88*	?	?	-29%	1%	?
C/C(CC(=O)Nc1cc(C)ccn1)=N\NC(=O)c1cccc(C)c1O	70	?	?	-17%	?	12µM*
OCC1(Cc2ccccc2)CCCN(Cc2cn[nH]c2-c2ccccc2)C1 (centres undefined)	4	-4%	i	-22%	-2%	-2%
O=c1[nH]nc(Sc2ncc([N+](=O)[O-])s2)n1-c1ccc2c(c1)OCCO2	.	.	.	12µM*	.	.
Cc1cccc(N2C(=O)CC(Sc3nc(C)c4c(n3)CCCC4)C2=O)c1 (centres undefined)	5	12%	i	-3%	1%[38.3 µM]	5.8µM*
COc1ccccc1Cc1c(-c2ccc(OC)c(OC)c2)nc2ccc(Br)cn12	-8	.	?	?	14µM*	.
Cc1oc(-c2cccs2)nc1CN1CCN(CCC(C)C)C(CCO)C1 (centres undefined)	10	23µM*	i	.	-1%	?
CCOc1cc(CNc2ccc(O)cc2)cc(Br)c1OCc1ccccc1F	-63*	?	?	?	3%	?
Cc1ccc(/C=C/C(=O)Nn2cnnc2)cc1	-115*	?	?	-5%	4%	?
CN1CCN(C(=O)Cn2c(-c3cccs3)cc3cc(Cl)ccc32)CC1	.	.	?	?	-2%	.
Cc1nc(-c2ccc(C)c(S(=O)(=O)N3CCC(C(=O)NCc4ccc(F)cc4)CC3)c2)no1	.	.	i	-13%	-1%	.
C[N+](C)(CCOc1ccccc1)Cc1cccs1	.	.	i	1%	.	.
Cc1cc2ccccc2cc1C(=O)c1ccccc1	43	?	i	8%	14%	?
CCCc1nc(SCC(=O)Nc2nc3c(s2)CCCC3)c2ccccc2n1	-24	16µM*	i	-12%	.	8%
Cc1cnc(Nc2cccc(CN3CCOCC3)c2)nc1Nc1cccc(S(=O)(=O)NC(C)(C)C)c1	.	.	.	8%	.	.
Cc1ccc(CN(Cc2ccco2)C(=O)c2ccc(OCC(C)C)cc2)cc1	.	.	i	-23%	27%	.
CCCCN1CCc2c1nc1ccc(Br)cc1c2N	-96*	5%	.	?	8%[38.3 µM]	1%
O=C(Nc1nc(-c2ccc(Cl)s2)cs1)c1cccs1	-84*	11%	i	8%	?	0%
Cc1cccc(NC(=O)c2cc3c(=O)n4cccc(C)c4nc3s2)c1C	.	.	i	16%	11%	.
Cc1[nH]nc(C(=O)NN=Cc2ccccc2Cl)c1N=NN(C)C	-12	16µM*	?	0%	-1%	15µM*
COc1cccc(N=C2SC(CC(=O)Nc3ccccc3)C(=O)N2Cc2ccccn2)c1 (centres undefined)	-63*	-8%	i	-24%	2%	-4%
Cc1ccc(S(=O)(=O)CCc2nnc(NC(=O)CCl)s2)cc1C	-100*	?	i	6%	-2%	?
CCn1cc(CNCc2cn(C)nc2-c2ccc(C3CCCCC3)cc2)cn1	-63*	?	i	-3%	-1%	12%
CCn1c([N+](=O)[O-])nc2c1c(=O)[nH]c(=O)n2C	-99*	5.8µM*	.	.	-1%	8.2µM*
SMILES	IL-1B inflam inh	MCF10A rerep	ATXN viability	ATXN2 expr inh	PINK1 expr mod	SW480 rerep
OC1CCN(Cc2cn(Cc3ccccc3)nc2-c2cc3ccccc3o2)CC1	?	-4%	i	-21%	0%	-2%
O=C(CCl)N1CCN(C(=O)C2COc3ccccc3O2)CC1 (centres undefined)	-95*	?	?	-30%	5%	?
Cc1sc2nc(C3CC3)nc(N3CCN(C(=O)c4ccccc4F)CC3)c2c1C	-26	138%	i	-33%	2%	?
N=c1n(Cc2ccccc2)c2ccccc2n1CC(O)c1ccco1 (centres undefined)	-22	?	i	-26%	1%	-2%
COC(=O)c1sccc1NC(=O)c1cc(-c2ccc(C)cc2C)nc2ccccc12	11	12µM*	i	-15%	5%	2%
CCCN1CCc2c(sc(NC(=O)c3ccc(S(=O)(=O)N(C)c4ccccc4)cc3)c2C(N)=O)C1	-16	6.5µM*	?	-33%	16%	?
Cc1nc2c(c(C)c1CCC(=O)Nc1ccc(F)cc1)c(=O)n(C)c(=O)n2C	.	.	i	-5%	1%	.
O=C(Nc1ncccn1)c1ccc([N+](=O)[O-])o1	-90*	9.2µM*	i	-17%	5%	?
COc1ccc(CNC(=O)c2ccc3nc(-c4ccc(F)cc4)c(-c4ccc(F)cc4)nc3c2)cc1	.	.	i	6%	2%	.
Cn1c(CCCOc2ccc(Cl)cc2Cl)nnc1SCC(=O)Nc1nccs1	6	0%	i	-1%	13µM*	-7%
CCOC(=O)c1cc2c(OC)ccc(OC)c2n1CC(=O)c1ccccc1	19	23µM*	i	.	1%	?
CC1(C)CC(=O)C(C(c2ccccc2F)C2C(=O)CC(C)(C)CC2=O)C(=O)C1	-2	1%	?	-8%	9%	-3%
COc1ccc(CCNc2oc(/C=C/c3ccc(OC)c(OC)c3)nc2C#N)cc1	.	.	.	.	2%	.
Cc1cccc(N2CCN(C(=O)c3cnn(-c4ccccc4)c3C3CCN(C(=O)OC(C)(C)C)CC3)CC2)c1C	.	.	.	.	0%	.
CN(Cc1ccc(F)cc1)C(=O)c1cccc(OCc2ccccc2)c1	-54*	8%	i	-31%	-2%	-2%
Cc1ccc(NC(=O)CN(c2ccc(Cl)cc2)S(=O)(=O)c2cc([N+](=O)[O-])ccc2Cl)c(C)c1	-79*	0%	i	?	1%	0%
CCN(C(C)=O)c1cnc(C=NNC(N)=S)c2ccccc12	119	4.6µM*	i	?	-6%	10µM*
O=C(NCc1cccs1)c1ccc(-c2ccc(F)c(F)c2)c2ccoc12	.	.	i	9%	2%	.
